Potency and outcome data for 7 molecules are collected here from PubChem BioAssay (Tox21).

Each structure is given as a SMILES string. Values joined by “and” are separate entries in the source; they are usually repeats but may differ in a detail not shown here. Identical values can stand only once. Results filed as inconclusive are left out. Active and inactive are the calls of the source. Unless noted, calls come from the whole dose curve; as a rule, active = well fitted curve in the direction sought with a large enough effect in the repeat runs; inconclusive = weak or mixed curves; inactive = no such curve, though single readings can be large; an effect the other way counts as inactive or inconclusive.

A short description of assay [1]: qHTS assay for small molecule agonists of the p53 signaling pathway (AID 651631; calls by dose curve; note: nearly all actives have a fitted effect of over 15% in size; note: potency is the fitted concentration of half-maximal effect). The gist of the method:
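Beta-lactamase reporter activity under p53 response elements was quantified in HCT-116 cells by FRET fluorescence, following 16 h incubation with test compounds at 37 °C and 2 h substrate development at room temperature.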

Assay [2] is described as follows: qHTS assay for small molecules that induce genotoxicity in human embryonic kidney cells expressing luciferase-tagged ATAD5 (AID 651632). Note: nearly all actives have a fitted effect of over 15% in size. The gist of the method: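 DMSO vehicle served as the control. HEK293T reporter cells, 16 hr at 37C, then 30 min Amplite at room temperature; ATAD5 induction is measured as luciferase activity.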
(In general: qHTS replaces the single test concentration by a dilution series.)

A short description of assay [3]: qHTS assay for small molecule agonists of the p53 signaling pathway - cell viability (AID 651633; calls by dose curve; note: nearly all actives have a fitted effect of over 30% in size; note: potency is the fitted concentration of half-maximal effect). The gist of the method:
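p53RE-bla cells were treated with compound for 16 hours at 37 C. Cytotoxicity was then measured as CellTiter-Glo luminescence after 30 min at room temperature.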

A short description of assay [4]: qHTS assay for small molecules that induce genotoxicity in human embryonic kidney cells expressing luciferase-tagged ATAD5 - cell viability (AID 651634; calls by dose curve; note: nearly all actives have a fitted effect of over 25% in size). The gist of the method:
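Here HEK293T cells with the ATAD5 luciferase reporter are incubated with test compounds for 15.5 hr, and cytotoxicity is then gauged by measuring protease activity in live cells using fluorescence.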

The nature of assay [5]: qHTS assay for small molecule disruptors of the mitochondrial membrane potential - cell viability (AID 720634; calls by dose curve;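 note: human HepG2 liver cancer cells; series mostly up to about 83 µM; nearly all actives have a fitted effect of over 20% in size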). The gist of the method:
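Viability of HepG2 cells is scored from ATP content by luminescence; cells are exposed to compound for 1 hr at 37 C and 5% CO2, then dosed with m-MPI dye before the CellTiter-Glo reagent.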

The nature of assay [6]: qHTS assay to test for compound auto fluorescence at 590 nm (red) in HepG2 cells (AID 720674). The gist of the method: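 Seeding: 2,000 HepG2 cells/well, MEM/10% FBS, overnight 37 C. Dosing: compound vs DMSO. Incubation: 1 hr, 37 C, 5% CO2. Read: fluorescence 540 ex/590 em, Rose Bengal sodium as red reference.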
Assay [7] in a line: qHTS assay to test for compound auto fluorescence at 535 nm (green) in HepG2 cells (AID 720675).
Assay [8] is described as follows: qHTS assay to test for compound auto fluorescence at 460 nm (blue) in HEK293 cells (AID 720678). The gist of the method: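 Measured: blue fluorescence (Ex 405/Em 460 nm) of compound-treated HEK293 cells, incubated overnight at 37C with 5% CO2 and scaled to triamterene equivalents.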
Assay [9] is described as follows: qHTS assay to test for compound auto fluorescence at 590 nm (red) in HEK293 cells (AID 720679). The gist of the method: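 Using HEK293 cells at 2,000 per well, the screen added 23 nL of each compound after cell attachment and incubated overnight (37C, 5% CO2). The plate reader then captured red-label fluorescence, Ex/Em 540/590nm.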
Assay [10] in a line: qHTS assay to test for compound auto fluorescence at 535 nm (green) in HEK293 cells (AID 720680).
The nature of assay [11]: qHTS assay to test for compound auto fluorescence at 460 nm (blue) in HEK293 cell free culture (AID 720681). The gist of the method: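 Compounds were added to cell-free DMEM with 10% FBS and fluorescence read directly. The blue channel used 405 nm excitation and 460 nm emission, with triamterene as the reference fluorophore.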
Assay [12] in a line: qHTS assay to test for compound auto fluorescence at 535 nm (green) in HEK293 cell free culture (AID 720682). The gist of the method: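 Each library compound, or DMSO control, is added by pintool to medium alone, comprising DMEM and 10% FBS. Emission at 535 nm following 485 nm excitation is quantified against fluorescein.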
Assay [13] in a line: qHTS assay to test for compound auto fluorescence at 590 nm (red) in HEK293 cell free culture (AID 720683). The gist of the method:
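Cell-free wells of DMEM with 10% FBS received compound, and intrinsic fluorescence was read at excitation/emission 540/590 nm. Values expressed as equivalence to Rose Bengal sodium.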

The nature of assay [14]: qHTS assay to test for compound auto fluorescence at 590 nm (red) in HepG2 cell free culture (AID 720684). The gist of the method: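 Rose Bengal sodium served as the reference for red signal. Test compounds were dispensed into serum-containing MEM (10% FBS) without cells, and plates were read at 540/590 nm.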
Assay [15] in a line: qHTS assay to test for compound auto fluorescence at 460 nm (blue) in HepG2 cell free culture (AID 720685). The gist of the method:
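Cell-free plates of MEM plus 10% FBS received 23 nL compound or DMSO vehicle; blue-channel (405/460 nm) intensity scored against triamterene as reference fluorophore.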

Assay [16] in a line: qHTS assay to test for compound auto fluorescence at 535 nm (green) in HepG2 cell free culture (AID 720686).
Assay [17] is described as follows: qHTS assay to test for compound auto fluorescence at 460 nm (blue) in HepG2 cells (AID 720687). The gist of the method:
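HepG2 cells in MEM with 10% FBS, attached overnight at 37 C, were exposed to compound or DMSO for 1 hr at 37 C, 5% CO2. Blue fluorescence was read at 405/460 nm, with triamterene as reference fluorophore.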

Assay [18] has as its target Glucocorticoid receptor (Homo sapiens) (UniProt P04150). The assay can be described thus: qHTS assay to identify small molecule agonists of the glucocorticoid receptor (GR) signaling pathway (AID 720691; active = well fitted activation curve with a large enough effect in the signal ratio in the repeat runs, not every such curve was filed as active; the % refers to the signal ratio). The gist of the method:
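Compounds in DMSO, alongside positive controls, were added to GR-bla HeLa reporter cells and incubated 18 h at 37 C; GRE-driven beta-lactamase was detected by fluorescence after 2 h with FRET substrate at room temperature.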

The nature of assay [19]: qHTS assay for small molecule disruptors of the mitochondrial membrane potential (AID 720635). Note: potency is the fitted concentration of half-maximal effect. The gist of the method: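 HepG2 cells exposed to compound 1 hr at 37C, then Mito-MPS dye 30 min. Ratio read of aggregate (540/590 nm) versus monomer (490/535 nm) fluorescence.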
Assay [20] has as its target Glucocorticoid receptor (Homo sapiens) (UniProt P04150). Description: qHTS assay to identify small molecule antagonists of the glucocorticoid receptor (GR) signaling pathway (AID 720692; active = well fitted inhibition curve with a large enough effect in the signal ratio in the repeat runs, not every such curve was filed as active; the % refers to the signal ratio). The gist of the method:
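In a 1536-well cell format, compounds were added 4 h after seeding GR-bla HeLa cells, together with dexamethasone at 5 nM final; reporter activity was measured by FRET-substrate fluorescence following 18 h at 37 C.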

Glucocorticoid receptor (Homo sapiens), sequence (P04150 whole entry, looked up): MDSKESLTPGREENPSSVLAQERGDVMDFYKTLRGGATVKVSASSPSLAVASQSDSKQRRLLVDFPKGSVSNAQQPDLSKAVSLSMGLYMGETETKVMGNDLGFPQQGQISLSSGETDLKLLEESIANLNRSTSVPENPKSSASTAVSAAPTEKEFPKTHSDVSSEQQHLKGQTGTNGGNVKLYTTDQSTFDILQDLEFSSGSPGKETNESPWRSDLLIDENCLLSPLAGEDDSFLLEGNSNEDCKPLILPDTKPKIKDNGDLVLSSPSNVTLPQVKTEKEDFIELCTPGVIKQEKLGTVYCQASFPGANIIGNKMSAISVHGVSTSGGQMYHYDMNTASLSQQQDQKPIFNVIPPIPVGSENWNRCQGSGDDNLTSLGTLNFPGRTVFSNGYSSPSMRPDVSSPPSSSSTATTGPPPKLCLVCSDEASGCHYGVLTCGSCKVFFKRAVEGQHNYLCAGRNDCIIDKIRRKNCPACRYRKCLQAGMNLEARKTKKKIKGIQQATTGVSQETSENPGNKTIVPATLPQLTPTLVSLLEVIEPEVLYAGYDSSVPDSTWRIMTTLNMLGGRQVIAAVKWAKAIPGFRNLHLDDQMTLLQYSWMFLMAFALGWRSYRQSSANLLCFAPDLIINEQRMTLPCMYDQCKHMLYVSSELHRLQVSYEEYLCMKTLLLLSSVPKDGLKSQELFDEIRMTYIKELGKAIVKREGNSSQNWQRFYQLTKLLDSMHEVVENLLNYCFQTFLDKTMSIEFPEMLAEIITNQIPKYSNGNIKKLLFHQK

As to `CC(C)CCCCCOC(=O)c1ccccc1C(=O)OCCCCCC(C)C`, the Potency result in assay [1], in [2], in assay [3], in assay [4], in [5] and in [8] was “inactive” each time. The Potency result in [11], in assay [15], in [17] and in assay [18] was “inactive” each time. Further, the outcome in assay [6], in [7], in assay [9], in assay [10], in [12] and in assay [13] was inactive. The result in [14] and in assay [16] was inactive.
With `COc1cc(N)c(Cl)cc1C(=O)NC1CN2CCC1CC2` (centres undefined), the Potency result in assay [1], in assay [2], in assay [3], in [4], in [5] and in assay [19] was “inactive” throughout. Also, the Potency entry in [8], in assay [11], in [15], in assay [17] and in assay [18] was “inactive” each time. Also, the call in assay [6], in [7], in assay [9], in assay [10], in assay [12] and in assay [13] was inactive. In addition, the call in assay [16] was inactive.
As to `CC(C)CC(C)N` (centres undefined), the Potency entry in assay [1], in assay [2], in assay [3], in [4], in assay [5] and in [19] was “inactive” in each case. In addition, the Potency result in assay [8], in assay [11], in [17], in assay [18] and in assay [20] was “inactive” throughout. Besides, the molecule was called inactive in assay [6], in assay [7], in assay [10], in assay [12], in [13] and in assay [14]. Also, in [16], the call was inactive.
`Oc1ccc(C(c2ccc(O)cc2)(C(F)(F)F)C(F)(F)F)cc1`: the Potency is 60.8 µM (active) and 54.5 µM (active) in assay [1]; 68.2 µM (active) and 43.3 µM (active) in assay [3]; 2.72 µM (active) and 4.86 µM (active) in assay [19]. Besides, the Potency entry in assay [2], in [4], in assay [5], in assay [8], in assay [11] and in assay [15] was “inactive” each time. The Potency entry in [17] was “inactive”. In addition, the call in [6], in [7], in assay [9], in assay [10], in [12] and in [13] was inactive. In addition, the outcome in [14] and in [16] was inactive.
Take `CC(C)OC(=S)S`: the Potency result in [1], in [2], in [3], in [4], in [5] and in assay [8] was “inactive” in each case. The Potency entry in [11], in [15] and in assay [17] was “inactive” in each case. For the same molecule, the molecule was classed as inactive in assay [6], in assay [7], in assay [9], in assay [10], in [12] and in [13]. Besides, the molecule was called inactive in assay [14] and in assay [16].
Regarding `C[C@]12CC[C@@H]3c4ccc(OC(=O)N(CCCl)CCCl)cc4CC[C@H]3[C@@H]1CC[C@@H]2O`, the Potency in [1] was 21.1 µM (active). Moreover, the Potency entry in assay [2], in assay [3], in [4], in assay [5], in assay [19] and in assay [8] was “inactive” throughout. Further, the Potency entry in [11], in [15], in assay [17] and in assay [20] was “inactive” each time. For the same molecule, the molecule was called inactive in assay [6], in [7], in assay [10], in [12], in assay [13] and in assay [14]. In assay [16], the call was inactive.
Take `CCCCCCCCCBr`: the Potency entry in assay [1], in assay [2], in assay [3], in [4], in [5] and in [8] was “inactive” throughout. Further, the Potency result in assay [11], in [15] and in [17] was “inactive” throughout. Besides, the result in [6], in assay [7], in [9], in [10], in [12] and in assay [13] was inactive. Also, the result in [14] and in [16] was inactive.
